Each structure is given as a SMILES string. Unmarked numbers belong to inactive results. Inconclusive results are not listed. Calls of active or inactive are those of the source. Unless noted, calls follow the shape of the dose curve; as a rule, active = well fitted curve in the direction sought with a large enough effect in the repeat runs; inconclusive = weak or mixed curves; inactive = no such curve, though single readings can be large; an effect the other way counts as inactive or inconclusive.

For test [1], the target named is Thyrotropin-releasing hormone receptor (Homo sapiens) (UniProt P34981). Briefly: qHTS assay to identify small molecule agonists of the thyrotropin-releasing hormone receptor (TRHR) signaling pathway (AID 1346891; calls by dose curve; also: series mostly up to about 58 µM). In short, it runs like this:
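TRHR-expressing HEK293 cells were plated 18 h at 37 °C/5% CO2, loaded with calcium dye 2 h at 37 °C, then given compound in DMSO; fluorescence was read kinetically for 3 min at 1 s intervals.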
A general note: qHTS replaces the single test concentration by a dilution series.

Test [2] is described as follows: Human pregnane X receptor (PXR) small molecule agonists, qHTS cell viability counter screen (AID 1346977). Also: nearly all actives have a fitted effect of over 50% in size. The method, boiled down:
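PXR-Luc HepG2 cells in medium with 5% charcoal-stripped FBS were pre-incubated 5hr, then exposed to compounds for 24hr at 37C. Viability was read in the same wells by CellTiter-Fluor fluorescence, reagent added after 23hr with a 1hr incubation.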

A short description of test [3]: Caspase-3/7 induction in HepG2 cells by small molecules, qHTS assay (AID 1346978). Also: nearly all actives have a fitted effect of over 15% in size. In short, it runs like this: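 Caspase-3/7 induction was measured by Caspase-Glo 3/7 luminescence (30 min, room temperature) after a 17 hr compound exposure of wild-type HepG2 cells seeded at 2,000 per well and pre-incubated 5 hr.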
A short description of test [4]: Caspase-3/7 induction in CHO-K1 cells by small molecules, qHTS cell viability counter screen (AID 1346979). Also: nearly all actives have a fitted effect of over 35% in size. The method, boiled down: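 Wild-type CHO-K1 cells were seeded at 1,500 per well, rested 5hr at 37 C, then exposed to compounds in DMSO. After 16hr, CellTiter-Fluor reagent was added and fluorescence read 1hr later as the viability measure.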
Test [5] can be described thus: Caspase-3/7 induction in CHO-K1 cells by small molecules, qHTS assay (AID 1346980). Also: nearly all actives have a fitted effect of over 15% in size. In short, it runs like this: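 Luminescent Caspase-Glo 3/7 read (30min, room temperature) quantified apoptosis induction. Cells were wild-type CHO-K1, treated with compound for 17hr at 37 C and 5% CO2.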
Test [6] in a line: Caspase-3/7 induction in HepG2 cells by small molecules, qHTS cell viability counter screen (AID 1346981). Also: series mostly up to about 92 µM; nearly all actives have a fitted effect of over 30% in size. In short, it runs like this: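 Multiplexed with the caspase-3/7 assay: HepG2 cells, 16 hr compound treatment, CellTiter-Fluor viability detection by fluorescence.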
The target of test [7] is Nuclear receptor subfamily 1 group I member 2 (Homo sapiens) (UniProt O75469). Briefly: Human pregnane X receptor (PXR) small molecule agonists, qHTS assay (AID 1346982). Also: nearly all actives have a fitted effect of over 35% in size. Also: potency is read from the fitted curve at half-maximal effect. In short, it runs like this:
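We seeded PXR-Luc HepG2 cells in assay medium containing 5% charcoal-stripped FBS, added compounds 5 hr later, incubated 24 hr, and read luminescence with ONE-Glo reagent.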

The target in test [8] is Cytochrome P450 2D6 (Homo sapiens) (UniProt P10635). Briefly: Cytochrome P450 Family 2 Subfamily D Member 6 (CYP2D6) small molecule antagonists: luciferase reporter qHTS assay (AID 1671196). Also: nearly all actives have a fitted effect of over 50% in size. Also: potency is read from the fitted curve at half-maximal effect. As to activity change, negative = inhibition: series mostly up to about 120 µM. The method, boiled down: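 Luminescence (RLU), read 20 min after detection reagent, indicated CYP2D6 conversion of proluciferin to luciferin during a 1 h NADPH-dependent reaction at room temperature.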

In test [9] the target is Cytochrome P450 2C19 (Homo sapiens) (UniProt P33261). Briefly: Cytochrome P450 Family 2 Subfamily C Member 19 (CYP2C19) small molecule antagonists: luciferase reporter qHTS assay (AID 1671197). Also: nearly all actives have a fitted effect of over 65% in size. Also: potency is read from the fitted curve at half-maximal effect. As to activity change, negative = inhibition: series mostly up to about 120 µM. In short, it runs like this:
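Luminescent readout of CYP2C19 activity: luciferin product detected 20 min after adding detection reagent. Before that, compound and enzyme-substrate mix preincubated 10 min at room temperature; NADPH-regenerating system started a 1 h, 37C reaction. Ketoconazole as positive control.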

Test [10] addresses Cytochrome P450 2C9 (Homo sapiens) (UniProt P11712). Briefly: Cytochrome P450 Family 2 Subfamily C Member 9 (CYP2C9) small molecule antagonists: luciferase reporter qHTS assay (AID 1671198). Also: nearly all actives have a fitted effect of over 50% in size. Also: potency is read from the fitted curve at half-maximal effect. As to activity change, negative = inhibition: series mostly up to about 120 µM. In short, it runs like this:
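Enzyme-substrate mix preincubated with compound 10 min at room temperature; reaction started with NADPH regeneration solution, 1 h 37C. Luminescent luciferin product read after 20 min detection reagent.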
A general note: In a reporter assay the amount or activity of a reporter protein is the signal.

The target in test [11] is Cytochrome P450 1A2 (Homo sapiens) (UniProt P05177). Briefly: Cytochrome P450 Family 1 Subfamily A Member 2 (CYP1A2) small molecule antagonists: luciferase reporter qHTS assay (AID 1671199). Also: nearly all actives have a fitted effect of over 50% in size. Also: potency is read from the fitted curve at half-maximal effect. As to activity change, negative = inhibition: series mostly up to about 120 µM. The method, boiled down: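 CYP1A2 turnover of a luminogenic substrate was quantified after 1 h with NADPH regeneration at room temperature. Furafylline served as positive control.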

Test [12] has as its target Voltage-gated inwardly rectifying potassium channel KCNH2 (Homo sapiens) (UniProt Q12809). Briefly: Human Ether-a-go-go-Related Gene (hERG) channel small molecule antagonists: fluorescence cell-based qHTS assay (AID 1671200). In short, it runs like this: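 U2OS cells expressing the channel were plated at 1000 cells/well, incubated overnight at 37 C, then loaded with FluxOR II thallium-sensitive dye for 1 h at room temperature in the dark, with a further 10 min at room temperature before stimulation.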
On the technique in general: The hERG channel carries a current that helps repolarise heart muscle cells.

For test [13], the target named is Cytochrome P450 3A4 (Homo sapiens) (UniProt P08684). Briefly: Cytochrome P450 Family 3 Subfamily A Member 4 (CYP3A4) small molecule antagonists: luciferase reporter qHTS assay (AID 1671201). Also: nearly all actives have a fitted effect of over 50% in size. Also: potency is read from the fitted curve at half-maximal effect. As to activity change, negative = inhibition: series mostly up to about 120 µM. In short, it runs like this: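 P450-Glo CYP3A4 system with proluciferin substrate; compounds preincubated 10 min RT with enzyme-substrate mix, then NADPH regeneration added for 1 h RT. Detection reagent 20 min, luminescence read as relative luminescence units.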

The target in test [14] is Nuclear receptor subfamily 1 group I member 2 (Rattus norvegicus) (UniProt Q9R1A7). Briefly: Rat pregnane X receptor (rPXR) activation by small molecules, qHTS assay (AID 1346983). Also: nearly all actives have a fitted effect of over 20% in size. To be noted: rPXR luciferase reporter cells, One-Glo luminescence, 24 h; max activation: hits give high values. In short, it runs like this: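 Luminescent readout (One-Glo luciferase, 30 min room temperature) followed 24 hr compound treatment at 37 C of rPXR cells plated 2,000 per well and preincubated 5hr; qHTS format with compounds delivered in DMSO.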

The target in test [15] is Nuclear receptor subfamily 1 group I member 2 (Homo sapiens) (UniProt O75469). Briefly: CYP3A4 induction through human pregnane X receptor (PXR) by small molecules, qHTS assay (AID 1346984). Also: nearly all actives have a fitted effect of over 40% in size. In short, it runs like this: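 qHTS, concentration-response format: HepG2 DPX-2 line, PXR/CYP3A4-luc. Exposure 24 h, 37C. Substrate Luciferin-IPA 3uM final, 3 h. Detection One-Glo, 30 min RT.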

Test [16] has the same target. Briefly: Human pregnane X receptor (PXR) activation by small molecules, qHTS assay (AID 1346985). Also: nearly all actives have a fitted effect of over 40% in size. In short, it runs like this: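 DPX-2 cells (HepG2 co-transfected with a PXR response element and a CYP3A4-promoter luciferase construct) were seeded at 2,000 per well, rested 5 hr at 37C, then exposed to DMSO-dissolved compounds for 24 hr. Activation was read as luciferase luminescence.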
% is scaled to controls: 0 for no effect and ±100 for the full control effect.

Chain of Voltage-gated inwardly rectifying potassium channel KCNH2 (Homo sapiens) (Q12809 whole entry, looked up): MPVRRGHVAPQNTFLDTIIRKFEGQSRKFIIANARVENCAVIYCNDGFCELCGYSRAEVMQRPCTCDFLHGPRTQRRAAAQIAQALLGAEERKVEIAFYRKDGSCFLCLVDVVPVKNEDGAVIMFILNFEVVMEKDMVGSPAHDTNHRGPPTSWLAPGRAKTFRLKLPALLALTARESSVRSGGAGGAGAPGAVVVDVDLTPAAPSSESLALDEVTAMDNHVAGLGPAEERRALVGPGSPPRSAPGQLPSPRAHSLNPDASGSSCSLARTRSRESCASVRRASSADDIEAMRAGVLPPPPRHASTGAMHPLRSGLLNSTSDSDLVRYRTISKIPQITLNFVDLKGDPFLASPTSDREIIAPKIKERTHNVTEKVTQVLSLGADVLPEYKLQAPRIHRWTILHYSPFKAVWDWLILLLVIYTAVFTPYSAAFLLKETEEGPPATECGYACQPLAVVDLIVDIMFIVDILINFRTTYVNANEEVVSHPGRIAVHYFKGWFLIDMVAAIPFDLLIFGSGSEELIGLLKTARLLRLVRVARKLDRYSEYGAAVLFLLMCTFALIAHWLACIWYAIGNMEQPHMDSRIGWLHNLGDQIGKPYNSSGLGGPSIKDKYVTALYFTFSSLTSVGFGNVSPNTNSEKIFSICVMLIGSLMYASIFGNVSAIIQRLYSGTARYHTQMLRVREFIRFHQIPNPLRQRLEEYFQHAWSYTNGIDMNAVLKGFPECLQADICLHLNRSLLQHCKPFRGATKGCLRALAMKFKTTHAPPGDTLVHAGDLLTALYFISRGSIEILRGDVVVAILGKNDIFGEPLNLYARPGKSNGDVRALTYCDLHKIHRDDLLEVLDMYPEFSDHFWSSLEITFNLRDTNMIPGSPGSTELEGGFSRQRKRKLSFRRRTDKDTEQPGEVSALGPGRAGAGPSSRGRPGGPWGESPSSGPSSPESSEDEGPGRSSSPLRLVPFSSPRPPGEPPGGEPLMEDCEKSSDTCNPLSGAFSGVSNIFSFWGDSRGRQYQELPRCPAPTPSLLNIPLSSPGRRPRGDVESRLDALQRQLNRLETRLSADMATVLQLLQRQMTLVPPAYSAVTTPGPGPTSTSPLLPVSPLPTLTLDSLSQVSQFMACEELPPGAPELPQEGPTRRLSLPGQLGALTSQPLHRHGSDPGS
Chain of Nuclear receptor subfamily 1 group I member 2 (Homo sapiens) (O75469 whole entry, looked up): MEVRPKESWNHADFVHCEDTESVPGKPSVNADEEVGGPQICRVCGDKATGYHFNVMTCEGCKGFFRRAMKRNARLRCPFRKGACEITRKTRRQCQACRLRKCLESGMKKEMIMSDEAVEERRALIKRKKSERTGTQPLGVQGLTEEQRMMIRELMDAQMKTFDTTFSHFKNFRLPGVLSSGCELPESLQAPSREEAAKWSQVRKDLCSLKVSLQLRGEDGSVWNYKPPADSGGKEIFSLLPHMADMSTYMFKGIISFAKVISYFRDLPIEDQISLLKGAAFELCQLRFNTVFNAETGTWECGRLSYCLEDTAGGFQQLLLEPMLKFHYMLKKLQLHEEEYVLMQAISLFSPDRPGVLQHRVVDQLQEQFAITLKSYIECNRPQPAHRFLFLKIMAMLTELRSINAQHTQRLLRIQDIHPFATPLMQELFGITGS
Chain of Cytochrome P450 3A4 (Homo sapiens) (P08684 whole entry, looked up): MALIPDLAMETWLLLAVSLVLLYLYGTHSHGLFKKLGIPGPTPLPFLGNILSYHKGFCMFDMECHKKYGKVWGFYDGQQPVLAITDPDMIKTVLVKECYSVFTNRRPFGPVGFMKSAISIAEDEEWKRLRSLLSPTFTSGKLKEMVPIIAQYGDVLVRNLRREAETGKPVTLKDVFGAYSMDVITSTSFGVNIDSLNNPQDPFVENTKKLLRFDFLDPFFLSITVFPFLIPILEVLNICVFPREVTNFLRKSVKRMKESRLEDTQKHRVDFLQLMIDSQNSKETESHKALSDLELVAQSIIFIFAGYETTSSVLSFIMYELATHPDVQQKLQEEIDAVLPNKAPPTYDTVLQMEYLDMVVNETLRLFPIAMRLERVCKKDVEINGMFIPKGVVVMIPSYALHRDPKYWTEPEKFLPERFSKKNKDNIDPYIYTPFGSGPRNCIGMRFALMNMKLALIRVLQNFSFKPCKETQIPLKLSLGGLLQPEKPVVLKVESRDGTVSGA
Chain of Thyrotropin-releasing hormone receptor (Homo sapiens) (P34981 whole entry, looked up): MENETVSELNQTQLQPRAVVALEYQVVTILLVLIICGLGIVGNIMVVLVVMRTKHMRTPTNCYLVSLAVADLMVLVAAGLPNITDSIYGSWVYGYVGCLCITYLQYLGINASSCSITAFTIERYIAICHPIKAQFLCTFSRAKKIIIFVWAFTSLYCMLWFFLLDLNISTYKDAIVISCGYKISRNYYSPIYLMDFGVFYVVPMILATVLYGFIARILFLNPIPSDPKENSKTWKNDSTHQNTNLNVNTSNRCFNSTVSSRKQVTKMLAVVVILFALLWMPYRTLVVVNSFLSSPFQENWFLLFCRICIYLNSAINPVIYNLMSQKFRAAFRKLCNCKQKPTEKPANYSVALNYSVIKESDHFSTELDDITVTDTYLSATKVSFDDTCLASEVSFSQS
Chain of Cytochrome P450 2C19 (Homo sapiens) (P33261 whole entry, looked up): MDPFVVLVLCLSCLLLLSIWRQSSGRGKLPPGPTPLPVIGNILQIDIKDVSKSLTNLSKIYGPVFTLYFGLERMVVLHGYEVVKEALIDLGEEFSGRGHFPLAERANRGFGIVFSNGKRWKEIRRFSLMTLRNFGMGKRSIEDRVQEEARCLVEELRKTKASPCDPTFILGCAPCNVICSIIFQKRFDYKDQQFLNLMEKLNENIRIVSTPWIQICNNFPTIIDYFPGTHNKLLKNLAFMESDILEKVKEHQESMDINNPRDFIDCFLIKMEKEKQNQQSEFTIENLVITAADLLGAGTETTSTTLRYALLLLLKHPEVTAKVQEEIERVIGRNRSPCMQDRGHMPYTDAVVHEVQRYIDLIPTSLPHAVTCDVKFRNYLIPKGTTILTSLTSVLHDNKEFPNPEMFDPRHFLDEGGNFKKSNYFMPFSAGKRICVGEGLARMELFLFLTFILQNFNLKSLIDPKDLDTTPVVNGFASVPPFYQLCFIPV
Chain of Nuclear receptor subfamily 1 group I member 2 (Rattus norvegicus) (Q9R1A7 whole entry, looked up): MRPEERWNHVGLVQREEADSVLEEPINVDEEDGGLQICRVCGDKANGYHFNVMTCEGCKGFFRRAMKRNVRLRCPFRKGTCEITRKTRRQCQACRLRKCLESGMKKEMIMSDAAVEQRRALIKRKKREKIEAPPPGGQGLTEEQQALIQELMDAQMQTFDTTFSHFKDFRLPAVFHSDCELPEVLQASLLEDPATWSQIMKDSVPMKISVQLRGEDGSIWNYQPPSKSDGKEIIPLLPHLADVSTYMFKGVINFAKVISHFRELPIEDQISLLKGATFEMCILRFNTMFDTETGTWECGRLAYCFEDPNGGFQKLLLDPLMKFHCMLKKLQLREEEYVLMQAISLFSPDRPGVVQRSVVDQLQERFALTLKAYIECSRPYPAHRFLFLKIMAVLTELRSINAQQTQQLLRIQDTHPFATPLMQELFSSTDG
Chain of Cytochrome P450 2C9 (Homo sapiens) (P11712 whole entry, looked up): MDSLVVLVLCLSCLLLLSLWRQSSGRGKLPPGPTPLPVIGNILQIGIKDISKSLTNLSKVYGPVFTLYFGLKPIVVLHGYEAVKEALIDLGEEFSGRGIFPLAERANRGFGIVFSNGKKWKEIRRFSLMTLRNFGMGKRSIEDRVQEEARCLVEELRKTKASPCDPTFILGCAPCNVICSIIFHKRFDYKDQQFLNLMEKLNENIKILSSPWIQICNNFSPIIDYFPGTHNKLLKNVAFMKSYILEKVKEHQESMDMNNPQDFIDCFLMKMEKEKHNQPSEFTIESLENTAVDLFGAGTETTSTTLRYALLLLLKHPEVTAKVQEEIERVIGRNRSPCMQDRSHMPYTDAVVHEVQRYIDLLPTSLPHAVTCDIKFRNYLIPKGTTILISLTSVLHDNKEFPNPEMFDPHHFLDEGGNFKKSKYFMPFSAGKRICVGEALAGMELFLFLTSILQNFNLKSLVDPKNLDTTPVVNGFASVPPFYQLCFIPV
Chain of Cytochrome P450 2D6 (Homo sapiens) (P10635 whole entry, looked up): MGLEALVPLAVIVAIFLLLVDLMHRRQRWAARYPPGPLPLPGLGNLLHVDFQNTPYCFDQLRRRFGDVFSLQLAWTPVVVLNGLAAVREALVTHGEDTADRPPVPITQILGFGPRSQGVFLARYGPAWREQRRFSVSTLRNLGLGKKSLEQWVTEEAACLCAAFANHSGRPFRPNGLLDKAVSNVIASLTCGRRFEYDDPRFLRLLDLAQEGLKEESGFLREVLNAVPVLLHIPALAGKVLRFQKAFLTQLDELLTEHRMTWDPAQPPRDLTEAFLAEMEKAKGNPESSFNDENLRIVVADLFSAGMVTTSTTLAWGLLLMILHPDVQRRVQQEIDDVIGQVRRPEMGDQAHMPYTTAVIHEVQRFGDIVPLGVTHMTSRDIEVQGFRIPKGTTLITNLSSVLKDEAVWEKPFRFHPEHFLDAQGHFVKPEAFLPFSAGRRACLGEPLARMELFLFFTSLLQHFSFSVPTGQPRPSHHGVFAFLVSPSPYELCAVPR
Chain of Cytochrome P450 1A2 (Homo sapiens) (P05177 whole entry, looked up): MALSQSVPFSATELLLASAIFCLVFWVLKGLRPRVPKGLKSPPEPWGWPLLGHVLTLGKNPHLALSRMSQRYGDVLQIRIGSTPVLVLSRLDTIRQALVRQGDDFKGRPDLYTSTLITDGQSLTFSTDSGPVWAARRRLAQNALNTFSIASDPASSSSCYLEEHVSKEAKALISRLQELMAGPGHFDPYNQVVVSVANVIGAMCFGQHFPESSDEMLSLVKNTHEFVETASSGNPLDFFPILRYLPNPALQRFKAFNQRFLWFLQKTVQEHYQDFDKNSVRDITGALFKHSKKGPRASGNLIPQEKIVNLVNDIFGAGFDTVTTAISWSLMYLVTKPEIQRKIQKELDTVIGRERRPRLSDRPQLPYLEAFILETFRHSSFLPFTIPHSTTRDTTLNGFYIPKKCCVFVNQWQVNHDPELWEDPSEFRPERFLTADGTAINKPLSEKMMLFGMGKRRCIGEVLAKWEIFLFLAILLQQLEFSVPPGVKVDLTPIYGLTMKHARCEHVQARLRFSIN

As for `CCO[Si](CCCN=C=O)(OCC)OCC`, the call in [1], in test [3], in test [5] and in test [6] was inactive. Besides, the Potency result in [2], in [4], in [7], in test [8], in test [9] and in test [10] was “inactive” in each case. The Potency entry in test [11] and in [12] was “inactive” each time. In addition, in test [13], the Potency was 35.6 µM (active).
For `O=c1[nH]c(=O)n([C@H]2O[C@H](CO)[C@@H](O)[C@@H]2O)cc1/C=C\Br`, the outcome in test [1], in test [3], in test [5] and in [6] was inactive. Also, the Potency entry in test [2], in [4], in test [7], in test [8], in test [9] and in test [10] was “inactive” each time. The Potency result in test [11], in test [12] and in test [13] was “inactive” in each case.
Take `NCC[C@H](O)C(=O)N[C@@H]1C[C@H](N)[C@@H](O[C@H]2O[C@H](CN)[C@@H](O)[C@H](O)[C@H]2O)[C@H](O)[C@H]1O[C@H]1O[C@H](CO)[C@@H](O)[C@H](N)[C@H]1O`: the activation in test [1] is -0.0262% [at 0.218 µM]; in [7], -0.318% [at 0.349 µM]. Moreover, the values for the activity change, negative = cytotoxicity in [2], in test [4] and in test [6] were -0.464% [at 0.349 µM], -5.52% [at 0.349 µM] and -0.33% [at 0.349 µM], respectively. In addition, in [3], the caspase activation is -1.92% [at 0.349 µM]. The caspase-3/7 activation in test [5] was -0.155% [at 0.349 µM]. Further, the max activation in test [14] was -10.2%. The Potency entry in [15] and in test [16] was “inactive” each time. The activity change, negative = inhibition in [8] was -0.464% [at 0.435 µM]; in [9], 3.5% [at 0.435 µM]; in [10] it was 0.45% [at 0.435 µM]; in [12] it was 0.203% [at 0.29 µM]; in test [13], 8.51% [at 0.435 µM].
Consider `CN(C)CCOC(c1ccc(Cl)cc1)c1ccccn1` (stereo not given), for which the result in test [1], in test [3], in test [5] and in [6] was inactive. The Potency entry in test [2], in test [4], in test [7], in test [15], in test [9] and in test [10] was “inactive” each time. Besides, the Potency entry in test [12] was “inactive”. For the same compound, in test [14], the max activation is -0.352%. For the same compound, the Potency in test [8] was 13.8 µM (active).
As for `CC1=CCC2C(C1)C2(C)C` (stereo not given), the compound was classed as inactive in [1], in [3], in test [5] and in test [6]. Further, the Potency entry in [2], in test [4], in test [8] and in [12] was “inactive” each time. The Potency in test [7] was 48.6 µM (active); in test [9], 39.9 µM (active); in [10], 63.3 µM (active); in test [13], 15.9 µM (active).
For the compound `NS(=O)(=O)c1cc2c(cc1Cl)NC(CSCc1ccccc1)=NS2(=O)=O`, the compound was classed as inactive in test [1], in test [3], in test [5] and in test [6]. For the same compound, the Potency entry in test [2], in [4], in test [7], in [15], in [16] and in test [11] was “inactive” throughout. Also, the Potency result in test [12] is “inactive”. For the same compound, in test [14], the max activation is -1.07%. Also, the results for the Potency in [8] and in [10] were 34.7 µM (active) and 4.9 µM (active), respectively.
`CCC(C(=O)NC(N)=O)c1ccccc1` (stereo not given): the compound was called inactive in test [1], in test [3], in test [5] and in [6]. Also, the Potency entry in [2], in [4], in test [7], in test [15], in test [16] and in test [8] was “inactive” in each case. For the same compound, the Potency entry in [10], in test [12] and in [13] was “inactive” in each case. Moreover, the max activation in [14] is -2.91%. In addition, the Potency in [9] was 79.6 µM (active).
As to `CCCC(C)C(=O)O` (stereo not given), the compound was called inactive in [1], in test [3], in [5] and in test [6]. Also, the Potency result in [2], in test [4], in test [7] and in test [12] was “inactive” each time. In addition, the Potency is 34.2 µM (active) in test [8], 34.2 µM (active) in test [9], 54.1 µM (active) in [10] and 68.2 µM (active) in test [11].
In the case of `COc1cccc(OC)c1`, the compound was called inactive in [1], in test [3], in test [5] and in test [6]. Besides, the Potency result in test [2], in test [4], in test [7], in [8], in [9] and in test [10] was “inactive” in each case. In addition, the Potency result in test [11], in [12] and in [13] was “inactive” each time.

For the origin of these results see PubChem BioAssay (Tox21).
